Results on 95 compounds are retold here after PubChem BioAssay AID687036 (The Scripps Research Institute Molecular Screening Center, 2013).

Hit rate of the full screen: of about 3,300 compounds, about 1,400 (42%) were called active. So high a share suggests a set chosen from earlier hits. A selection follows. Unmarked numbers belong to inactive results.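 The calls were made as follows: active = mean inhibition across replicates above the hit cutoff derived for the earlier primary screen (cut at about 22% in these data); inactive = the rest.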

Protein arginine N-methyltransferase 1 (Homo sapiens), sequence (Q99873 whole entry, looked up): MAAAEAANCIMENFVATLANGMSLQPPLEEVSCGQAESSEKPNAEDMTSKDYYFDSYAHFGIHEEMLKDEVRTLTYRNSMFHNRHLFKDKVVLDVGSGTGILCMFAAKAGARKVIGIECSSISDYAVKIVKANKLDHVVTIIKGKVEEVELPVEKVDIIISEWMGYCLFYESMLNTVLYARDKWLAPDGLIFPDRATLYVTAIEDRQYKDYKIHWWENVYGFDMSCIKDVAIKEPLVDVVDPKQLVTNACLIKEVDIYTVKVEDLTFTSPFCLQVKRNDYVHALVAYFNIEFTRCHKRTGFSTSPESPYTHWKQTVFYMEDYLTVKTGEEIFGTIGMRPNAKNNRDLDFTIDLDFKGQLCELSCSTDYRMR

The test addresses Protein arginine N-methyltransferase 1 (Homo sapiens) (UniProt Q99873). Briefly: human PRMT1 activity-probe blockers, retest – biochemical, fluorescence polarization, triplicate, confirmation (AID 687036). The conditions noted are these: recombinant His-PRMT1, activity-based probe fluorescence polarization; at 2.79 µM; stronger effect = higher value.
On to `CCN1/C(=C/C(=S)Nc2ccccc2)Sc2ccccc21`, for which the inhibition is 24.8% (active).

For the compound `CC(=O)Nc1cc(-c2ccccc2N(C)C)cn2c(-c3ccc(F)c(Cl)c3)cnc12`, the inhibition is 1.55%.

Turning to `O=S(=O)(O)c1cc2onnc2c2ccccc12`, the inhibition was 53.5% (active).

As for `O=C(CN1C(=O)S/C(=C\c2ccccc2F)C1=O)NCCCn1ccnc1`, the inhibition is -3.11%.

For `COc1ccc(Nc2nc(-c3cccnc3)nc3ccccc23)cn1`, the inhibition was 11.2%.

`c1ccc(C(=NNc2nc3ccccc3s2)c2ccccn2)cc1`: the inhibition was 22.1% (active).

With `O=C1CC(Sc2ncn[nH]2)C(=O)N1c1ccccc1` (stereo not given), the inhibition was 68.5% (active).

Consider `COc1cc(C(=S)NC2CCCCC2)ccc1O`, for which the inhibition is 5.36%.

`Cc1cc(C)cc(C(=O)NC2C(=O)N3C(C(=O)O)=C(CSc4nnc(C)s4)CSC23)c1` (stereo not given): the inhibition is 15.9%.

As for `CC(=O)Nc1ccc(C(=O)Nc2nc(-c3cc(C)n(Cc4ccccc4)c3C)cs2)cc1`, the inhibition was 5.86%.

As for `Cc1ccc(-c2nn(-c3ccccc3)cc2/C=C2\SC(=S)N(CCCCCC(=O)O)C2=O)o1`, the inhibition was 18.1%.

Regarding `N#Cc1c(N2CCCCC2)nc(N)c2c(N)nc(SCC(=O)O)cc12`, the inhibition was 56.5% (active).

For the compound `COc1cccc(NC(=O)CSc2nccn(-c3ccc4c(c3)OCCO4)c2=O)c1`, the inhibition was 26.1% (active).

For the compound `C=CCn1c(=S)[nH]c2scc(-c3ccco3)c2c1=O`, the inhibition is 56.8% (active).

With `COCCNC(=S)Nc1cc(S(=O)(=O)N2CCOCC2)ccc1N1CCCCC1`, the inhibition was 4.34%.

With `Cc1ccc(/C=C/C(=O)Nc2ccc([N+](=O)[O-])c(NC(=O)/C=C/c3ccc(C)o3)c2)o1`, the inhibition was 60.6% (active).

As for `CCOC(=O)N1C(=O)C[C@](Sc2ccc(C)cc2)(C(=O)OC)[C@H]1c1ccccc1`, the inhibition was 60.5% (active).

As for `CCC(c1nnnn1Cc1ccco1)N(CCc1ccccc1)Cc1cc2ccc(OC)cc2[nH]c1=O` (stereo not given), the inhibition was 5.74%.

In the case of `CCOC(=O)Cc1csc(NC(=O)CSc2nc(C)cc(=O)[nH]2)n1`, the inhibition was 61.6% (active).

Consider `CN(C)c1ccc(C(CC(=O)O)C(=O)O)cc1` (stereo not given), for which the inhibition is 5.11%.

As for `OCCn1c(-c2ccccc2)csc1=Nc1ccccc1`, the inhibition is -0.19%.

`O=S(=O)(c1ccc(Sc2nnc3ccccn23)nc1)N1CCOCC1`: the inhibition was -3.1%.

On to `Clc1cccc(-c2nc3nc4ccccc4nc3n2Cc2ccco2)c1`, for which the inhibition was 19.7%.

On to `COc1ccc(NC(=O)CN(C)C(=O)c2cc(-c3ccc(C)o3)nc3ccccc23)cc1`, for which the inhibition is 13.6%.

On to `CCOc1cccc(/C=N/N2C(=O)CSC2=S)c1O`, for which the inhibition is 83.2% (active).

On to `Cc1ccccc1CN1C[C@@H]2C[C@@H](c3cn(C)nc3-c3ccccc3)N3CCC[C@@]23C1=O`, for which the inhibition was 5.9%.

As to `CCCCOC(=O)CNc1nnc(SCC(=O)OCC)[nH]c1=O`, the inhibition is 72.3% (active).

Consider `COc1ccc(C2CC(c3cccs3)=Nc3ccccc3S2)cc1OC` (stereo not given), for which the inhibition is 48.6% (active).

As for `O=C(O)c1ccc(/C=C2\SC(=S)N(NC(=O)c3ccc(Br)cc3)C2=O)cc1`, the inhibition was 2.94%.

`N#Cc1ccccc1S(=O)(=O)N1CCN(Cc2c(O)ccc3ccccc23)CC1`: the inhibition is 33.1% (active).

Turning to `CC(C(=O)Nc1ccc(O)c(C(=O)O)c1)N1C(=O)/C(=C/c2cccs2)SC1=S` (stereo not given), the inhibition was 12%.

As to `Cc1cccc(CS(=O)(=O)c2ncc(Cl)c(C(=O)Nc3ccc(F)cc3)n2)c1`, the inhibition is 18.9%.

Turning to `COc1ccc(CCN2C(=O)CC(N3CCC(C(N)=O)CC3)C2=O)cc1OC` (stereo not given), the inhibition was 12.1%.

With `Cc1cc(=O)[nH]c(=S)[nH]1`, the inhibition is -4.44%.

For the compound `Cc1cc(C)c(S(=O)(=O)NN=C2c3ccccc3[C@H]3Cc4csc[n+]4[C@@H]23)c(C)c1`, the inhibition was 13.2%.

In the case of `COc1ccccc1-n1c(-c2cc(-c3ccco3)[nH]n2)n[nH]c1=S`, the inhibition is 2.25%.

Turning to `Cc1cc(C(=O)NN=C/C=C/c2ccco2)n[nH]1`, the inhibition is 0.98%.

With `COc1ccccc1C(=O)NN1C(=O)C2C3C=CC(O3)C2C1=O` (stereo not given), the inhibition was 8.23%.

As for `COc1cccc(NC(=O)COC(=O)/C=C/c2ccco2)c1`, the inhibition is 10.2%.

In the case of `CC(=O)N1CC(C)c2scc(C)[n+]2-c2ccccc21` (stereo not given), the inhibition was 50.9% (active).

For `COc1cc(C(=S)NCc2ccccc2)cc(Br)c1O`, the inhibition is 19.8%.

For `NC(=O)c1c(Nc2nc3c(F)cccc3s2)sc2c1CCCC2`, the inhibition was -3.26%.

Consider `C=CS(=O)c1sc(Cl)c(N2CCOCC2)c1[N+](=O)[O-]` (stereo not given), for which the inhibition is 87.1% (active).

For `Cc1cc(C)c(/C=C2\C(=O)Nc3ccccc32)[nH]1`, the inhibition is 77.3% (active).

In the case of `Cc1ccc(SC(CC(=O)c2ccc(C(C)(C)C)cc2)C(=O)O)cc1` (stereo not given), the inhibition is 80.3% (active).

In the case of `CCOC(=O)N1CCN(C(c2cccnc2)c2ccc3cccnc3c2O)CC1` (stereo not given), the inhibition is 82.2% (active).

As for `O=C(O)c1ccccc1CSc1nc2ccccc2s1`, the inhibition is 33.2% (active).

As for `CC(NC(=O)CSc1nc2c(cc1C#N)CN(C)CC2)c1ccccc1` (stereo not given), the inhibition is 6.37%.

Regarding `CC(=NNC(=S)N1CCCCCC1)c1ccccn1`, the inhibition was 5.21%.

As to `Brc1ccccc1C1Nc2cccc3cccc(c23)N1`, the inhibition is 29.4% (active).

As for `CC1=C(C)CC2C(=O)N(c3cccc4ccccc34)C(=O)C2C1` (stereo not given), the inhibition is 54.1% (active).

In the case of `CCc1n[nH]c(=S)n1/N=C/c1c[nH]c2ccc(Br)cc12`, the inhibition was 18%.

For the compound `Cc1cc2nc(-c3ccco3)c(Cc3cccc(F)c3)n2c(C)c1Br`, the inhibition is 20.8%.

Turning to `O=c1ccc2c(-c3ccccc3S(=O)(=O)O)c3ccc(O)c(O)c3oc-2c1O`, the inhibition was 66.2% (active).

For the compound `CC(=O)NC1=NC(=O)CS1`, the inhibition was 15.3%.

As to `CSc1nc(C)cc(SC(C(C)=O)C(=O)Nc2ccccc2)n1` (stereo not given), the inhibition is 22.5% (active).

Take `CC(=O)N1C(=O)/C(=C2\SC(=S)N(NC(=O)c3ccc(O)cc3)C2=O)c2ccccc21`: the inhibition is 1.92%.

For the compound `O=c1/c(=C/c2ccc(CNS(=O)(=O)c3ccccc3)o2)sc2n1CCN=2`, the inhibition was -3.63%.

Regarding `NS(=O)(=O)c1ccc(NC(=O)COC(=O)c2c3c(nc4ccccc24)/C(=C\c2ccc4c(c2)OCO4)CCC3)cc1`, the inhibition is 0.89%.

With `COc1ccc(NC(=O)CSc2nc(SC)ns2)c(OC)c1`, the inhibition is 30.5% (active).

On to `COc1ccc(N2C(=O)/C(=C\c3ccco3)N=C2SCC(N)=O)cc1Cl`, for which the inhibition is 5.26%.

In the case of `Cc1nc2sc(C(c3ccco3)N3CCOCC3)c(O)n2n1` (stereo not given), the inhibition is 7.49%.

`O=C(Nc1cccc(F)c1)c1cc(-c2ccco2)nc2ccccc12`: the inhibition was 3.51%.

Take `CN(C)c1ccc(Nc2c3c4c(cccc4n(C)c2=O)C(=O)c2ccccc2-3)cc1`: the inhibition is 1.6%.

As to `O=C(O)/C=C/C(=O)NNc1ccc([N+](=O)[O-])cc1`, the inhibition is 12.7%.

`O=C(CCN1CCc2ccccc2C(O)(c2ccccc2)C1)c1ccc2c(c1)OCCO2` (stereo not given): the inhibition was 38% (active).

As to `N#CC1=C(N)Oc2c(sc3ccccc23)C1c1ccco1` (stereo not given), the inhibition is 28.5% (active).

As to `COc1ccc(N2C(=O)CC(N3CCC(C(N)=O)CC3)C2=O)cc1` (stereo not given), the inhibition is 9.59%.

As for `O=C(Oc1ccccc1C(=S)N1CCCCC1)c1cc([N+](=O)[O-])cc([N+](=O)[O-])c1`, the inhibition is 25.5% (active).

With `Cn1sc(=O)c2cc(S(=O)(=O)NC3CC3)ccc21`, the inhibition is 32% (active).

Regarding `N#CC1=C(N)Oc2[nH]c(=S)[nH]c(=O)c2C12C(=O)Nc1ccccc12` (stereo not given), the inhibition is 66.4% (active).

For `Cc1ccc(CNC(=O)CCS(=O)(=O)c2ccc3c(c2)CC(C)N3C(=O)C2CC2)o1` (stereo not given), the inhibition was 5.73%.

As to `Cc1sc(NC(=O)c2ccc3ncsc3c2)c(C(N)=O)c1C`, the inhibition was 3.89%.

For `Cc1cccc(NC(=O)c2sc3nc(N4CCOCC4)c4c(c3c2N)CCCC4)c1`, the inhibition is 10.1%.

With `O=C(CSc1cccc[n+]1[O-])c1ccc(-c2ccccc2)cc1`, the inhibition is 25.6% (active).

Consider `CO/N=C(\C(=O)N[C@@H]1C(=O)N2C(C(=O)O)=C(COC(C)=O)CS[C@H]12)c1csc(N)n1` (stereo in doubt), for which the inhibition is 11.4%.

For `O=C1C=CC(=O)N1c1ccc(N2CCCCC2)cc1`, the inhibition is 82.8% (active).

For the compound `COc1ccc(-c2cc3c(c4c2ccn4C)C2CCC3C2)cn1` (stereo not given), the inhibition is -5.46%.

`O=C(Nc1nc(-c2ccco2)c(-c2ccco2)s1)c1ccco1`: the inhibition is 30.4% (active).

As for `COC(=O)c1ccccc1SC1CC(=O)N(c2cccc(C)c2)C1=O` (stereo not given), the inhibition is 23.1% (active).

As for `c1ccc(Cc2c(-c3ccco3)nc3c4ccccc4ccn23)cc1`, the inhibition was 9.04%.

Take `Cc1ccc(OS(=O)(=O)c2ccc(-c3csc(C)n3)s2)c(C)c1`: the inhibition is 8.35%.

For the compound `O=C(NC1=CC(=O)c2ccccc2C1=O)c1ccccc1`, the inhibition is 42.6% (active).

For the compound `O=C(O)CCn1c(O)c(C=C2N=c3ccccc3=N2)sc1=S`, the inhibition is -5.43%.

Regarding `COc1ccc(N/N=C2/CCCCC2=O)cc1`, the inhibition was 0.52%.

Turning to `Cc1ccc(Cc2cnc(N)s2)o1`, the inhibition is -3.79%.

Regarding `O=C(COC(=O)Cn1cnc2ccccc21)Nc1cccc2c1C(=O)c1ccccc1C2=O`, the inhibition was 4.11%.

For the compound `CCOC(=O)c1ccc(N2C(=O)CC(N3CCC(C(=O)OCC)CC3)C2=O)cc1` (stereo not given), the inhibition was 1.87%.

Consider `O=C(CN1CCN(c2ccc(O)cc2)CC1)NC1CCCc2ccccc21` (stereo not given), for which the inhibition was -0.09%.

On to `O=C(Nc1ccccc1)c1nnsc1S(=O)(=O)c1ccc(Cl)cc1`, for which the inhibition is 79.7% (active).

Take `CCN(CC)CCCC(C)n1c2nc(=O)[nH]c(=O)c-2nc2cc(Cl)ccc21` (stereo not given): the inhibition was 153% (active).

With `CC1CCN(C(=S)c2ccc(-c3ccc(Cl)cc3Cl)o2)CC1`, the inhibition was 4.49%.

With `COC(=O)c1ccc(NCc2cc(O)ccc2O)cc1`, the inhibition is 22.6% (active).

For `S=c1ccc2ccccc2[nH]1`, the inhibition was 10.8%.

On to `O=C(c1ccc[nH]c1=S)N1CCN(S(=O)(=O)c2ccc(Br)cc2Cl)CC1`, for which the inhibition is 11.5%.
